Records with an inconclusive call do not appear. Calls of active or inactive are those of the source. The call rests on the fitted dose curve; in most records, active means well fitted inhibition curve with a large enough effect; inconclusive means small, poorly fitted or top-dose-only effect; inactive means flat fitted curve, though single readings scatter.
How the values were obtained:
Assay in all cases: Cytotoxic Profiling of Annotated Libraries Using Quantitative High-Throughput Screening (AID 1296008); further: nearly all actives have a fitted effect of over 60% in size
Settings in all cases: Five cell lines viability, CellTiter-Glo ATP luminescence, 48-72 h; max response: hits give low values
CRL-7250 = normal cell line; test system: CRL-7250
Method in brief: (§1)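 Cells exposed to compounds for 48 or 72 hr at 37 degrees Celsius. Viability read as ATP-coupled luminescence with CellTiter-Glo after 10 min at room temperature.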

HEK293 = test system: HEK293
Method in brief: as §1

HaCat = test system: HaCat
Method in brief: as §1

KB-3-1 = test system: KB-3-1
Method in brief: as §1

NIH3T3 = test system: NIH3T3
Method in brief: as §1

Measured: max response
On the % scale 0 is the no-effect control and ±100 the full control effect.

C=CC1(C)C=C2C(=O)OC(=O)C3=C(CCCC3(C)C)C2(O)CC1 (stereo not given)
inactive: CRL-7250 -0.556% | HEK293 -14.3% | HaCat 1.65% | KB-3-1 7.97% | NIH3T3 0.193%

COc1ccc(C(O)C(C)OC2OC(CO)C(O)C(O)C2O)cc1 (stereo not given)
inactive: CRL-7250 -9.11% | HEK293 0.525% | HaCat 1.16% | KB-3-1 | NIH3T3 -2.23%

CC(=O)N[C@H]1[C@H](O[C@H]2CC[C@@]3(C)C(CC[C@]4(C)C3CC=C3[C@@H]5CC(C)(C)CC[C@]5(C(=O)OC5OCC(O)C(O)C5O)CC[C@]34C)C2(C)C)O[C@H](COC2OC(C)C(O)C(OC3OC(C)C(O)C(O)C3O)C2O)[C@@H](O)[C@@H]1O (stereo not given in full)
inactive: CRL-7250 -6.06% | HEK293 -2.57% | HaCat 2.89% | KB-3-1 | NIH3T3 3.74%

C[C@@H]1CC[C@]2(C(=O)OC3OC(CO)C(O)C(O)C3O)CC[C@]3(C)C(=CCC4[C@@]5(C)CC[C@H](O)[C@](C)(C(=O)O)C5CC[C@]43C)C2[C@]1(C)O (stereo not given in full)
inactive: CRL-7250 | HEK293 -6.18% | HaCat -8.63% | KB-3-1 4.37% | NIH3T3 -0.137%

C/C=C(\C)C(=O)O[C@@H]1CC2[C@@H](CC=C3C[C@@H](O[C@H]4C[C@H](OC)[C@H](O[C@H]5C[C@H](OC)[C@H](O[C@@H]6O[C@H](C)[C@@H](O[C@H]7C[C@H](OC)[C@H](O[C@@H]8O[C@H](CO)[C@@H](O)[C@H](O)[C@H]8O)[C@@H](C)O7)[C@H](OC)[C@H]6O)[C@@H](C)O5)[C@@H](C)O4)CC[C@@]32C)[C@@]2(O)CC[C@H](C(C)=O)[C@@]12C (stereo not given in full)
inactive: CRL-7250 3.18% | HEK293 -3.44% | HaCat -4.54% | KB-3-1 8.46% | NIH3T3 -3.87%
